Laboratory results: PubChem BioAssay AID1458 (National Center for Advancing Translational Sciences (NCATS), 2008)
Hit rate of the full screen: of about 210,000 compounds, about 5,900 (2.8%) were called active. About 5% were inconclusive and are not listed. Many of the other results were omitted from the sample, so actives are more common in it than they were. Values without a mark were called inactive. Calls follow the shape of the dose curve; as a rule, active = well fitted activation curve with a large enough effect; inconclusive = small, poorly fitted or top-dose-only effect; inactive = no such curve, though single readings can be large or run the other way.

Assay: qHTS Assay for Enhancers of SMN2 Splice Variant Expression; also: nearly all actives have a fitted effect of over 55% in size; as to activity change, positive = activation: % of control where 0% means no effect
Conditions: HEK293 SMN2-luciferase splicing reporter, luminescence, 30-36 h; series mostly up to 46.1 µM; activity change, positive = activation: at the top concentration
Summary of the method: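 HEK293 cells carry an SMN2 […]–luciferase reporter in which exon 7 inclusion puts luciferase in frame. Cells were plated 10-12 h before compound addition, then incubated 30-36 h at 37C. ONE-Glo luminescence was read; sodium butyrate at 4.5 mM final served as control.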
Potency is read from the fitted curve at half-maximal effect.

Structure (SMILES)	activity change, positive = activation	Potency
COc1ccc(Cl)cc1NC(=O)c1sc2nc3c(cc2c1N)CN(C)CC3	9.66%	–
CCCC(=O)Nc1ccc2oc(-c3ccc(O)c(Br)c3)nc2c1	–	11.2 µM (active)
COc1ccc(-c2noc(-c3ccc(C)cc3)n2)cc1	–	17.8 µM (active)
Cc1ccc(-c2noc(CSc3nnc(-c4ccc(Cl)cc4)n3C)n2)cc1	7.16%	–
Cn1c(C(=O)N2CCC(C(=O)N3CCN(c4ccccc4)CC3)CC2)cc2sccc21	5.79%	–
COc1ccccc1NC(=O)/C=C/C(N)=O	-1.18%	–
Cn1c(=O)n(Cc2ccco2)c(=N)c2c3c(sc21)CCCC3	-0.885%	–
COc1cccc(OCCOc2cccc(/C=N/n3cnnc3)c2)c1	–	8.91 µM (active)
Cc1occc1C(=O)N1CCCc2ccccc21	23.4%	–
O=C(NCCC1=CCCCC1)c1ccc2c(c1)N(Cc1ccccc1F)C(=O)c1ccccc1S2(=O)=O	9.24%	–
Cc1ccc(Cl)cc1NC(=O)C(C)n1nnc2sc(-c3ccccc3)cc2c1=O (centres undefined)	1.18%	–
Nc1ccc(S(=O)(=O)Nc2nccc(/C=C/c3ccc(Br)s3)n2)cc1	17.1%	–
Oc1ccccc1-c1nc2ccc(Cl)cn2c1Nc1ccc2c(c1)OCCO2	-1.05%	–
COc1cccc(NC(=O)CC2C(=O)NCCN2C(=S)Nc2ccc(F)cc2)c1 (centres undefined)	-6.38%	–
O=c1[nH]c(CCl)nc2cc(-c3ccc(Cl)cc3)sc12	–	7.08 µM (active)
Cc1sc2ncn(CC(=O)N3CCN(c4ccc(F)cc4)CC3)c(=O)c2c1S(=O)(=O)N1CCN(c2ncccn2)CC1	5.62%	–
O=C(/C=C\NCC(=O)c1ccccc1)c1ccccc1	-5.93%	–
CCOc1ccc(-c2cc3nc(C4CCN(C(=O)OC(C)(C)C)CC4)c(C(=O)Nc4ccc(C(=O)OC)cc4)cn3n2)cc1	-1.9%	–
CC(C)CNC(=S)Nc1ccc(F)cc1	26.9%	–
COc1ccc(C(=O)NC(=S)Nc2ccc(Cl)cn2)cc1OC	-0.559%	–
Cn1c(=NC(=O)CSCC(=O)N2CCCCC2)sc2ccccc21	4.56%	–
COc1ccc(C2NC(=O)N(C)C3=C2C(=O)N(c2ccc(C(=O)O)cc2)C3)cc1 (centres undefined)	-7.2%	–
O=C(CSc1ccsc1[N+](=O)[O-])N1CCCCC1	4.74%	–
Cc1ccc(-c2csc(NC(=O)c3cccs3)n2)cc1	–	11.2 µM (active)
Cc1ccc(C)c(N2CCN(C(=O)CN3C(=O)COc4ccc(S(=O)(=O)N5CCCCCC5)cc43)CC2)c1	6.26%	–
COc1cc(SC)ccc1C(=O)Nc1cc(C)ccn1	–	2.24 µM (active)

Structure (SMILES)	activity change, positive = activation	Potency
O=C1C(C=NCC2CCCO2)=C(O)c2ccccc21 (centres undefined)	–	11.2 µM (active)
Cc1ccc2c(c1)-c1c(cnn1CC(=O)Nc1ccccc1C#N)CO2	-17.6%	–
Cc1cccc(CSc2nnc(NC(=O)CSc3nnc(C)s3)s2)c1	-6.2%	–
CN(C)CCN=c1cc(-c2ccccc2)oc2ccc(Cl)cc12	–	15.8 µM (active)
CC(C)(C)c1ccc(C(=O)N2CCC(c3nc(-c4ccc(S(=O)(=O)N5CCCC5)cc4)no3)CC2)cc1	-5.48%	–
Cc1nn(Cc2ccccc2)c(Cl)c1C(=O)OC1CCOC1=O (centres undefined)	15.5%	–
CCOc1ccc(OCc2cccc(C(=O)N(CC)CC)c2)cc1	–	5.01 µM (active)
CCCNC(=O)C(CC)n1nc(CC)n2c(cc3oc(C)cc32)c1=O (centres undefined)	-16.5%	–
O=C(O)c1cccc(N=NN2CCCCCC2)c1	–	0.631 µM (active)
CCCCCn1c(=O)[nH]c2cc(C(=O)NCCN(C)CCCC)ccc2c1=O	15.9%	–
Cc1ccc(S(=O)(=O)NCC(=O)N(CC(=O)NC2CCCCC2)Cc2ccco2)cc1	–	20 µM (active)
N#Cc1ccccc1NC(=O)c1cccc(COc2ccc(Cl)cc2Cl)c1	–	0.794 µM (active)
COc1ccccc1CC(=O)Nc1ccc(F)cc1F	8.91%	–
O=C(CSc1ccc(-c2cccs2)nn1)Nc1ccccc1F	-18.9%	–
CCc1cccc(OC2OC(CO)C(O)C(O)C2NC(C)=O)c1 (centres undefined)	26.1%	–
COc1ccc(/C=C/c2noc(-c3ccccc3O)n2)cc1OC	0.349%	–
COc1ccc(CCN2C(=O)N(c3cccc(OC)c3)C(=O)C2CC(=O)Nc2ccccc2)cc1 (centres undefined)	-6.97%	–
Nc1nonc1-c1noc(-c2ccc(Br)o2)n1	9.38%	–
COc1ccc(-c2cc(NCc3ccc(F)cc3)n3cnnc3n2)cc1	-6.89%	–
CN(CC(=O)Nc1cccc(C(F)(F)F)c1)S(=O)(=O)c1cccs1	0.287%	–
Cc1cccc(NC(=O)CSc2nc3c(oc4ccccc43)c(=O)n2-c2ccc(F)cc2)c1	10.2%	–
Cc1ccc(-c2nc3cccc(C)n3c2Nc2ccc3c(c2)OCCO3)cc1	15.9%	–
COc1cccc(-c2nc(CS(=O)(=O)CC(=O)NCCc3ccc(OC)c(OC)c3)c(C)o2)c1	-49.1%	–
O=C(NCCCO)c1nn(-c2ccc(Cl)cc2)nc1CO	-6.62%	–
CCC(=O)N1CCc2cc(S(=O)(=O)NC(CC(C)C)C(=O)NCCc3cccc(C)c3)ccc21 (centres undefined)	-12.6%	–
COc1ccc(Nc2ncc(C(=O)Nc3cc(C)ccc3OC)c3ccccc23)cc1	3.77%	–

Structure (SMILES)	activity change, positive = activation	Potency
Cc1ccc(-c2nnc3c4ccccc4c(C)nn23)cc1NC(=O)c1cccc(Br)c1	-0.0665%	–
Cc1ccc(NC(=O)CNCc2ccccn2)cc1S(=O)(=O)N(C)C	16.5%	–
COc1cccc(C(=O)N(Cc2cccc(Cl)c2)Cc2ccco2)c1	-32%	–
CCOc1ccccc1N(C)C(=O)c1cc2c(s1)-c1ccccc1OC2	-13.3%	–
CCOc1ccc(OCC)c(NC(=O)CN(c2ccc(C)cc2)S(=O)(=O)c2c(C)n[nH]c2C)c1	-8.29%	–
O=C(Nc1nc(-c2ccncc2)cs1)C1COc2ccccc2O1 (centres undefined)	14.3%	–
COc1ccc(NC(=O)c2ccc(OC)cc2)cc1	–	11.2 µM (active)
COc1ccc(CCN2C(=O)c3oc4cc(C)cc(C)c4c(=O)c3C2c2ccccc2F)cc1OC (centres undefined)	4.2%	–
Cc1ccc(NC(=O)CN2c3ccccc3S(=O)(=O)c3ccccc32)cc1F	-8.12%	–
Cc1ccc(C(=O)Nc2ccc(C)c(S(=O)(=O)N(C)C)c2)s1	–	12.6 µM (active)
CC(C)(C)OC(=O)N/N=C/c1ccc(C(=O)O)cc1	10.1%	–
Cc1cc(NC(=O)CC(C)C)cc(-c2nc3ncccc3o2)c1O	-7.35%	–
Cc1ccc(C(=O)Nc2ccc(C(=O)O)cc2)cc1S(=O)(=O)Nc1ccccc1	-7.6%	–
O=C(Nc1ccccc1)c1ccc2nsnc2c1	14%	–
CC(C)C(=O)Nc1cccc(C(=O)Nc2ccc3c(c2)OCO3)c1	–	15.8 µM (active)
O=S(=O)(Nc1ccccn1)c1ccc(Oc2ccccc2)cc1	6.26%	–
Cc1cccc(NC(=O)c2ccc3ccccc3n2)n1	–	12.6 µM (active)
Cc1cc(-c2ccccc2)n2nc(C)c(-c3ccccc3)c2n1	-18.7%	–
CCn1c2ccccc2c2cc(NC(=O)COc3ccc(C)cc3C)ccc21	-3.35%	–
NC(=O)N1CCc2ccccc21	-6.27%	–
Cc1ccc(CN2COc3cc(C)c4c(oc(=O)c5ccccc54)c3C2)cc1	-3.2%	–
COc1ccc(C(=O)N/N=c2\oc3ccccc3cc2C(N)=O)cc1	-10.2%	–
COc1ccc2nc(NC(=O)c3ccc(Br)s3)sc2c1	–	11.2 µM (active)
O=c1c2ccccc2nc(N/N=C/c2ccccc2)n1O	24.9%	–
O=C(NC1CCCC1)c1ccc(Br)s1	-8.19%	–
Cc1sc(C2C(C#N)=C(N)N(c3cccc(Cl)c3)C3=C2C(=O)CCC3)cc1CN1CCOCC1 (centres undefined)	8.27%	–

Structure (SMILES)	activity change, positive = activation	Potency
Cc1ccc2cccc(NC(=O)c3cccc4ccccc34)c2n1	-1.04%	–
Cc1cc(NS(=O)(=O)c2ccc(NC(=O)c3ccccc3C)cc2)nc(C)n1	-6.19%	–
CCOc1cc(NC(=O)c2ccccn2)c(OCC)cc1NC(=O)c1ccc(OC)cc1	-2.18%	–
CC(C)(C)c1ccc(/C=C/C(=O)Nc2ncccn2)cc1	–	22.4 µM (active)
COc1ccc(CCNC(=O)Cn2c(=O)n(-c3ccccc3)c(=O)c3c(C)c(C)sc32)cc1OC	-5.04%	–
CCOc1ccc(S(=O)(=O)Nc2nc3cc(OC)ccc3s2)cc1	8.16%	–
Cc1ccc(Cn2c(CCCNC(=O)C3CCCCC3)nc3ccccc32)cc1	-19.1%	–
Cc1ccc(N)cc1-n1c(C)ccc1C	–	28.2 µM (active)
COc1ccc(-c2noc(CSc3ccc(C)cc3)n2)cc1	-14.2%	–
COc1ccc(CC(N)C(=O)NC2C(O)[C@H](n3cnc4c(N(C)C)ncnc43)O[C@@H]2CO)cc1 (some centres undefined)	-70.3%	–
CCOC(=O)c1c(NC(C)=O)c2c3c(sc2n1Cc1c(C)cc(C)cc1C)CCCC3	-5.97%	–
O=Cc1ccc(OCc2cn3ccccc3n2)cc1	–	11.2 µM (active)
O=C(Nc1cc(C(F)(F)F)ccc1Cl)c1ccc2c(c1)CCN2S(=O)(=O)c1ccccc1	2.17%	–
Cc1ccc(-c2nnc(SC(C)C#N)n2N)cc1 (centres undefined)	5.91%	–
CCN(CC)c1ccc(/C=N/Nc2nc(C)cc(C)n2)c(O)c1	-70.1%	–
CCNC(=O)CSc1nc(-c2ccccc2)cs1	16.8%	–
O=C(CCS(=O)(=O)c1ccccc1)Nc1nc2c(s1)CCCC2	-6.46%	–
Fc1cc(F)c2nc(Nc3nc4c(F)cccc4s3)sc2c1	-20.1%	–
COc1ccc(C(CC(=O)O)NC(=O)Cc2ccccc2)cc1 (centres undefined)	20.8%	–
Nc1ccccc1N	–	11.2 µM (active)
CCc1nccn1S(=O)(=O)c1cc(Br)ccc1Br	1.92%	–
COc1ccccc1-c1cc(C(F)(F)F)nc(S(=O)(=O)CCCC(=O)Nc2ccc(F)cc2F)n1	2.69%	–
O=C(CNC(=O)C(c1ccccc1)c1ccccc1)N/N=C\c1ccc2c(c1)OCO2	6.3%	–
COc1ccc(NC(=O)c2ccc(C#CC(C)(C)O)cc2)cc1	-25.7%	–
O=C(Cn1cc(C(=O)c2cccs2)c2ccccc21)NCc1cccs1	25.6%	–
COC(=O)Cn1cc(C(=O)c2cccs2)c2ccccc21	8.54%	–
